Screen size: about 69,000 compounds; about 8,600 (12%) showed an effect of 50% or more. This is one part of a sample in which strong results are shown more often than they occur.

We go through 30 compounds from ChEMBL document CHEMBL4513216, “Probing the Open Global Health Chemical Diversity Library for Multistage-Active Starting Points for Next-Generation Antimalarials” (ACS Infect Dis, 2020).

The assay deals with Plasmodium berghei. Briefly: Screen against P. berghei liver stage (PbLuc), transformed with Luciferase, at 10uM. The assay is classed as functional, HepG2. The note with it: tested at 10 uM.
On to `Cc1csc(N2CCN(Cc3cscn3)CC2C)n1` (stereo not given), for which the INHIBITION is 45.9%.

Regarding `CC(C)c1nc(C2CCCN2CCS(C)(=O)=O)no1` (stereo not given), the INHIBITION was determined as 31.5%.

Consider `Cc1ncc(CN(C)C(=O)Nc2cccc(N3CCOC3=O)c2)s1`, for which the INHIBITION worked out at 28%.

For the compound `CN(C)Cc1ccccc1Cn1cncc1-c1cnn(C)c1`, the INHIBITION is given as 12.8%.

Take `CCn1cc(C(=O)N2CCOCC2)cn1`: the INHIBITION is -60.9%.

Consider `CNC(=O)CN1CC[C@H]2CN(C(=O)c3cccn3C)C[C@H]2C1`, for which the INHIBITION was 9.51%.

`Cc1cccc(CNC(=O)Nc2ccn(CCCC(=O)N(C)C)n2)c1`: the INHIBITION turned out to be -6.52%.

Consider `O=C1NCCCC12CCN(Cc1ccc(-c3ccccc3)s1)C2` (stereo not given), for which the INHIBITION is listed as 21.2%.

Consider `CN(C)Cc1ccnc(C2CN(CCc3ccccc3)CCO2)n1` (stereo not given), for which the INHIBITION is 17.4%.

Take `Cc1c(C)c2c(c(C)c1O)CC[C@](C)(C(=O)O)O2` [(R)-TROLOX]: the INHIBITION is recorded as -10.3%.

Consider `COc1ccccc1C(C)NC(=O)N1CCC(n2cncn2)CC1` (stereo not given), for which the INHIBITION is given as 11.2%.

As for `CCOCCCNC(=O)C1CCC(=O)N(CCc2ccc(Cl)cc2)C1` (stereo not given), the INHIBITION is reported as 16.3%.

On to `Cc1nc(CN2CCCN(CCOc3ccc(C#N)cc3)CC2)no1`, for which the INHIBITION is 56.6%.

On to `Cc1cccc(N2CCCC3(C2)CN(S(=O)(=O)C2CC2)CCO3)c1` (stereo not given), for which the INHIBITION is given as 20.1%.

`O=C(N[C@@H]1CN[C@H]2CCCO[C@H]21)c1cnccn1`: the INHIBITION is on record as 52%.

`CC(C)COC(=O)N1CCCN(C(C)c2nnc(CC(C)C)o2)CC1` (stereo not given): the INHIBITION is recorded as 4.22%.

On to `CC(c1ccon1)N(C)C(=O)C1CCN(C(=O)C2CC2)CC1` (stereo not given), for which the INHIBITION was 34%.

In the case of `COc1cc(C2(C(=O)N3CCN(CC(C)O)CC3)CC2)ccc1C` (stereo not given), the INHIBITION is given as -17.8%.

With `O=C(CC1CC1)NCc1cc(=O)n2c(n1)CN(Cc1ccoc1)CCC2`, the INHIBITION was 36.8%.

As to `COc1ccc(CN2CC[C@H](NC(C)=O)[C@@H](O)CC2)c(F)c1`, the INHIBITION was determined as 38.2%.

As to `CCS(=O)(=O)N1CCCC2(COCCN(c3ccccn3)C2)C1` (stereo not given), the INHIBITION stood at 56.1%.

Turning to `CN(C)C(=O)N1C[C@H](Oc2ccccn2)[C@H]2OCCC[C@H]21`, the INHIBITION was -6.32%.

With `CN(Cc1noc(C(C)(C)C)n1)Cc1ccccc1N1CCCCC1`, the INHIBITION is listed as 90.4%.

Consider `CCCn1nc2c(cc1=O)CN(CC(=O)N(C)c1nccs1)CC2`, for which the INHIBITION was determined as 9.56%.

Regarding `CC(C)c1ncc2c(n1)CN(Cc1nc(-c3cccnc3)no1)CC2`, the INHIBITION worked out at 33.7%.

`Cc1cc(C(=O)NC(C)c2nnn[nH]2)c2cccc(C)c2n1` (stereo not given): the INHIBITION came to 60%.

Consider `Cn1cccc1C(=O)N1CCC2(CCCN2c2ncccn2)CC1`, for which the INHIBITION was -2.41%.

For the compound `CC(O)CN1CCN(C(=O)c2ccc(N(C)C)nn2)CC1` (stereo not given), the INHIBITION was determined as 51.2%.

As for `CCCNC(=O)C1(Cc2cc(-c3ccccc3)no2)CCN(C(C)=O)C1` (stereo not given), the INHIBITION is reported as -3.94%.

Take `CCN1CCN(C(C)(C)CNc2nc(C)cc(C3CCC3)n2)CC1`: the INHIBITION is given as 9.52%.
